For 39 compounds, Potency results are on record in PubChem BioAssay (NCATS).

The structures appear in SMILES notation. Results filed as inconclusive are left out. Entries that show only a call come without a potency. Activity calls are given as the source filed them. Calls follow the shape of the dose curve; as a rule, active = well fitted inhibition curve with a large enough effect; inconclusive = small, poorly fitted or top-dose-only effect; inactive = flat fitted curve, though single readings scatter.
Potency is read from the fitted curve at half-maximal effect.

In the test the target is Calcium and integrin-binding protein 1 (Homo sapiens) (UniProt Q99828). Description: Primary qHTS for Identification of Calcium Integrin Binding Protein 1 (CIB1) Competitor (AID 1508620). Particulars: CIB1-GST / FITC-alphaIIb peptide fluorescence polarization; series mostly up to 114 µM. Summed up: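 CIB1-GST (1 uM final) and compound incubated 15 min at room temperature before adding FITC-alphaIIb peptide tracer (100 nM final). Competition for binding read by fluorescence polarization (ex 480, em 540) after another 15 min at room temperature.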
Calcium and integrin-binding protein 1 (Homo sapiens), sequence (Q99828 whole entry, looked up): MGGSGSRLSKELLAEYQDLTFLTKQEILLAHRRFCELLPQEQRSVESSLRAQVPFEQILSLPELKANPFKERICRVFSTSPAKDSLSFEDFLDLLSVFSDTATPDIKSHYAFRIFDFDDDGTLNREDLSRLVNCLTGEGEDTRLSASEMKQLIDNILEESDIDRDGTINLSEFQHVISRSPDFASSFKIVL
As for `CCNC(=O)c1ccc(-c2ccc3ncnc(NCC4CCCO4)c3c2)o1` (centres undefined), the Potency result was “inactive”.

On to `O=C(Nc1ccc2ccccc2c1)Nc1nnc(-c2ccccc2Cl)s1`, for which the Potency result was “inactive”.

For `O=C(Nc1ccc(Cl)c(Cl)c1)Nc1nnc(NC2CCNCC2)s1`, the Potency entry is “inactive”.

For `O=C(OCC#CCSc1nnc(-c2ccccc2)o1)c1ccc(F)cc1`, the Potency entry was “inactive”.

As for `CC1=C(C(=O)Nc2nnc(-c3ccccc3)s2)C(c2nn(C)cc2Cl)N=C(Nc2nc3ccccc3o2)N1` (centres undefined), the Potency entry is “inactive”.

On to `Oc1c(CN2CCCCC2)cc(COCc2ccccc2)c2cccnc12`, for which the Potency result is “inactive”.

Take `CC(=O)NC(c1ccco1)c1cc(Br)c2cccnc2c1O` (centres undefined): the Potency result was “inactive”.

With `CCCC(C)NC(=O)Cn1nc(-c2ccc(C)cc2)ccc1=O` (centres undefined), the Potency entry was “inactive”.

As to `CN1CCc2ccc3c4c2[C@]1(C)Cc1cccc(c1-4)OCO3`, the Potency was 39.8 µM (active).

As to `Cc1ccc(NC(=O)CN2C(=O)N/C(=C\c3cccn3-c3ccc(P(=O)(O)O)cc3)C2=O)cc1`, the Potency result is “inactive”.

Regarding `O=C1CCc2cc(S(=O)(=O)Nc3cccc(Br)c3)ccc2N1`, the Potency result is “inactive”.

For the compound `O=S(=O)(NN1CCOCC1)c1ccc(Br)cc1`, the Potency entry was “inactive”.

With `CCOc1ccc(CCNC(=O)c2cc3sccc3n2Cc2ccccc2)cc1OCC`, the Potency result was “inactive”.

As to `Cc1cc2c(s1)c1cnn(Cc3cccc(Cl)c3F)c(=O)c1n2C`, the Potency entry was “inactive”.

Consider `CC(C)Oc1cccc(-c2csc(N3CCC(C(N)=O)CC3)n2)c1`, for which the Potency entry was “inactive”.

On to `COc1cc(O)c(C(CC(=O)N2CCCC(C)C2)c2ccc(OC)c(OC)c2)c(OC)c1` (centres undefined), for which the Potency entry was “inactive”.

As for `COc1ccc(C2Nc3cccc(OC)c3C(=O)N2Cc2ccccc2)cc1COc1ccc(NC(C)=O)cc1` (centres undefined), the Potency result was “inactive”.

Regarding `O=C(Nc1ccc(-c2cccnc2)nc1)c1cccs1`, the Potency result was “inactive”.

For `CCCCN(C)C(=O)Cn1nc(-c2ccc(Cl)cc2)ccc1=O`, the Potency entry is “inactive”.

As to `Cc1ccc(-c2nc3ccccc3s2)cc1NC(=O)c1ccc(-c2cccc(Cl)c2)o1`, the Potency entry is “inactive”.

`Cc1cnc(-c2ccccc2C(C)C)nc1NCc1ccc(-c2nn[nH]n2)cc1`: the Potency result is “inactive”.

Take `Cc1ccc(OCCn2c(CCNC(=O)c3cccc4[nH]ccc34)nc3ccccc32)cc1`: the Potency result is “inactive”.

With `Cc1cc(C)nc(NC(=S)N2CCN(c3ccc(C(=O)O)cc3)CC2)c1`, the Potency result is “inactive”.

Take `COc1ccc(O)c(-c2nc3ccccc3c(=O)n2Cc2ccccc2)c1`: the Potency entry is “inactive”.

With `COc1cc(O)c([C@H](CC(=O)N2CC(C)CC(C)C2)c2ccc3c(c2)OCO3)c(OC)c1` (some centres undefined), the Potency entry was “inactive”.

Regarding `O=S(=O)(c1ccc2c(c1)OCCO2)C1CCC(O)CC1` (centres undefined), the Potency entry is “inactive”.

For `CCOC(=O)c1cccc(-n2cnc(/C=C3\NC(=O)N(CC(=O)OC(C)(C)C)C3=O)c2)c1`, the Potency entry is “inactive”.

As to `CNc1oc(-c2cccc3ncccc23)nc1C#N`, the Potency entry was “inactive”.

With `[O-][n+]1onc(-c2ccccc2)c1/C=N/O`, the Potency result is “inactive”.

`O=C(Nc1cccc([S+](=O)([O-])Nc2ccccc2F)c1)c1ccccc1`: the Potency result was “inactive”.

Regarding `N#CN1CCC(NS(=O)(=O)c2cccc(F)c2)C1` (centres undefined), the Potency result is “inactive”.

Consider `CN(C)C(=O)c1cccc(-c2csc(N3CCC(C(N)=O)CC3)n2)c1`, for which the Potency result was “inactive”.

On to `O=C(Cn1nc(-c2ccc(OC(F)(F)F)cc2)ccc1=O)NCCc1ccccc1`, for which the Potency result is “inactive”.

Turning to `c1csc(CNc2ccc(N3CCOCC3)cc2)c1`, the Potency entry was “inactive”.

Take `COc1cccc(NS(=O)(=O)c2ccc(NCc3cccc(OC)c3O)cc2)c1`: the Potency result is “inactive”.

On to `COc1ccc(C2=Nn3c(nnc3-c3ccccc3F)SC2)cc1OC1CCOC1` (centres undefined), for which the Potency result was “inactive”.

Regarding `O=C(c1ccccc1)N1CCN(c2nc(-c3cccs3)nc3ccccc23)CC1`, the Potency result was “inactive”.

As to `O=[N+]([O-])c1cccc(CSc2nc3ncc(Br)cc3[nH]2)c1`, the Potency entry is “inactive”.

Consider `O=C(O)c1cccc(S(=O)(=O)N2CCN(S(=O)(=O)c3ccc4c(c3)OCCO4)CC2)c1`, for which the Potency result was “inactive”.
